The whole screen tested about 2,400 compounds, of which about 220 (9.2%) were called active. This is one part of a sample in which actives are shown more often than they occur. A number with no mark means an inactive call.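 How the source made its calls: active means signal change above the mean of dofetilide-free buffer controls plus 3 SD, so a positive margin; inactive means the rest.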

The values below come from PubChem BioAssay AID1839 (Johns Hopkins Ion Channel Center, 2009).

A short description of this assay: nonspecific flux effects in parental CHO-K1, confirmation, counter-screen for hERG block protection project, cell-based, CHO-K1 parental line, FluxOR thallium flux (AID 1839).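 Further: compounds applied alone with no dofetilide to cells lacking hERG.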 To be noted: CHO-K1 parental cells, FluxOR thallium flux fluorescence; at 10 µM. A general note: A counterscreen serves to expose hits that act by an unwanted route or on another target.
On to `O=c1c(O)c(-c2ccc3c(c2)OCO3)oc2ccccc12`, for which the signal change vs control minus 3*SD hit threshold (margin above threshold, higher = more increase) was -10.8%.
On to `Cc1ccc(Cn2c(=S)[nH]c3ccccc3c2=O)cc1`, for which the signal change vs control minus 3*SD hit threshold (margin above threshold, higher = more increase) was -14.9%.
The figure for `CC(C)OC(=O)c1c2nc3ccccc3nc2n2c1[nH]c(=O)c1ccccc12` is 29.4% (active); for `COc1ccc(C(=O)Nc2ccccc2C(=O)O)cc1Cl` it is -30.4%.
The figure for `COc1ccc(C(=O)CC(=O)C(=O)Nc2ccc(C)cc2Cl)cc1` is -13.5%.
In the case of `Cc1cc(-c2cccc(Br)c2)c(C#N)c(N)n1` it was -34.5%; in that of `COc1ccc(C2N=C(c3ccccc3)C(C)(C)N2O)cc1` (stereo unspecified), -23.4%.
As to `Cc1ccc(-c2nc3ccc(Cl)cc3c(=O)n2O)cc1`, the signal change vs control minus 3*SD hit threshold (margin above threshold, higher = more increase) is 38% (active).
Regarding `Cc1csc2c(N3CCCCC3)ncnc12`, the signal change vs control minus 3*SD hit threshold (margin above threshold, higher = more increase) is -19.8%.
For the compound `O=C(CCn1c(=S)[nH]c2cc3c(cc2c1=O)OCO3)NCc1ccc(Cl)cc1`, the signal change vs control minus 3*SD hit threshold (margin above threshold, higher = more increase) was -22.3%.
The figure for `Cc1cc(NC(=O)CCCn2cnc([N+](=O)[O-])n2)no1` is -28.2%.
In the case of `CCNC(=O)C/C(C)=N/NC(=O)C(=O)Nc1ccc(CC)cc1` it was -7.4%.
For the compound `O=C(COc1cccc(-n2cnnn2)c1)Nc1ccc([N+](=O)[O-])cc1`, the signal change vs control minus 3*SD hit threshold (margin above threshold, higher = more increase) was -25.2%.
In the case of `CCCN(Cc1ccccc1)C(=S)NC(=O)c1ccccc1[N+](=O)[O-]` it was 24.3% (active).
For the compound `O=c1c2cc(Br)ccc2nc(-c2cccc(Cl)c2)n1O`, the signal change vs control minus 3*SD hit threshold (margin above threshold, higher = more increase) was 45.7% (active).
Turning to `Fc1cccc(C2NN=C(c3ccccc3)S2)c1` (stereo unspecified), the signal change vs control minus 3*SD hit threshold (margin above threshold, higher = more increase) was -15.8%.
With `Cc1ccc(C(=O)NC(=S)N(C)C2CCCCC2)cc1`, the signal change vs control minus 3*SD hit threshold (margin above threshold, higher = more increase) is -21.2%.
As to `CCOc1ccc(/C=C2\CCc3ccccc3C2=O)cc1`, the signal change vs control minus 3*SD hit threshold (margin above threshold, higher = more increase) was -33.6%.
Regarding `O=C(NC(=S)Nc1nc2c(s1)CCCC2)c1ccc(C(=O)c2ccccc2)cc1`, the signal change vs control minus 3*SD hit threshold (margin above threshold, higher = more increase) is -36.7%.
In the case of `Oc1c(Cl)cc(CN2CCCCC2)c2cccnc12` it was -25.2%.
For `Cc1cccc(N=Cc2cc(Br)cc(Cl)c2O)c1`, the signal change vs control minus 3*SD hit threshold (margin above threshold, higher = more increase) was 3.2% (active).
In the case of `Cc1ccc(O)c(Sc2cc(C)ccc2O)c1` it was -41.7%.
The figure for `CC1=C(C#N)C(Nc2cc(C)ccn2)(C(F)(F)F)C(=O)N1` (stereo unspecified) is -31.1%; for `O=c1c2[nH]c3ccccc3c2nc2n1CCCS2` it is -3.7%.
The figure for `O=C(N/N=C/c1ccc(OC(F)F)cc1)C1=COCCO1` is -28.8%.
As to `Cc1ccc(C(=O)NC(C)c2ccc(C)c(C)c2)s1` (stereo unspecified), the signal change vs control minus 3*SD hit threshold (margin above threshold, higher = more increase) was -19%.
For the compound `COc1ccc2nc(/N=C/c3c(C)[nH]n(-c4ccc(C)cc4)c3=O)sc2c1`, the signal change vs control minus 3*SD hit threshold (margin above threshold, higher = more increase) is 62.6% (active).
The figure for `N#Cc1cccc(NC(=O)c2nc(-c3ccccc3)n(-c3ccccc3)n2)c1` is -41.8%; for `COc1ccc(C(=O)NC(=S)N2CCC(C)CC2)cc1Br` it is -12.4%; for `COc1cc(Br)cc(C=Nc2cccc(C(F)(F)F)c2)c1O` it is -8.3%.
Consider `S=C(Nc1ccc(Cl)cc1)c1nc2ccccc2s1`, for which the signal change vs control minus 3*SD hit threshold (margin above threshold, higher = more increase) was 10.2% (active).
With `COc1ccc(CCn2c(S)nc3ccccc3c2=O)cc1`, the signal change vs control minus 3*SD hit threshold (margin above threshold, higher = more increase) is -22.5%.
Take `O=C(NC(=S)NCc1ccccc1)c1ccc(Br)o1`: the signal change vs control minus 3*SD hit threshold (margin above threshold, higher = more increase) is 39.2% (active).
The figure for `CCn1ncc(Cl)c1C(=O)NC(=S)Nc1ccccc1Br` is -0.1%; for `Cc1ccc(-c2nc3c(Cl)cc(Cl)cc3c(=O)n2O)cc1` it is 65.6% (active); for `CCn1c(O)c(N=NC2=NC(=O)CS2)c2ccccc21` it is -27%.
In the case of `CC(C)n1c(=S)[nH]c2scc(-c3cccs3)c2c1=O`, the signal change vs control minus 3*SD hit threshold (margin above threshold, higher = more increase) is 28.9% (active).
In the case of `CCc1ccc(NC(=O)C(=O)NNC(=O)COc2cccc(OC)c2)cc1` it was -13.5%; in that of `O=C(Nc1ccc(Cl)cc1)Nn1cnnc1`, -19.6%; in that of `Cn1nc(C(=O)Nc2ccc3c(c2)OCO3)c2ccccc2c1=O`, -35.3%.
For `S=c1nc[nH]c2c1sc1nc(N3CCOCC3)c3c(c12)CCCC3`, the signal change vs control minus 3*SD hit threshold (margin above threshold, higher = more increase) is 1.1% (active).
As for `Cc1cccc(NC(=S)NC(=O)c2ccco2)c1C`, the signal change vs control minus 3*SD hit threshold (margin above threshold, higher = more increase) was 20% (active).
For `CC(C)(C)NC(=O)C(=O)NNC(=O)c1ccccc1`, the signal change vs control minus 3*SD hit threshold (margin above threshold, higher = more increase) is -23.3%.
With `CC/C(=N\NC(=O)c1nnn(-c2nonc2N)c1-c1cccs1)c1ccccc1`, the signal change vs control minus 3*SD hit threshold (margin above threshold, higher = more increase) is -25.4%.
Take `COc1ccc(OCC(=O)NNC(=O)C(=O)Nc2ccc(C)cc2)cc1`: the signal change vs control minus 3*SD hit threshold (margin above threshold, higher = more increase) is -35.4%.
In the case of `CCOC(=O)c1c(-c2ccc(C)o2)csc1NC(=S)NC(=O)N(C)C` it was -14.3%; in that of `O=C(/C=C/c1ccccc1)c1cc(Br)ccc(=O)c1O`, -22.9%; in that of `CCSc1nc2c(sc3ccccc32)c(=O)n1C(C)C`, -0.8%.
Turning to `COc1ccc(S(=O)(=O)N2CCN(C(=O)CNC(=O)c3ccc4c(c3)OCO4)CC2)cc1`, the signal change vs control minus 3*SD hit threshold (margin above threshold, higher = more increase) was -26.4%.
`S=c1[nH]c(-c2ccccc2)cs1`: the signal change vs control minus 3*SD hit threshold (margin above threshold, higher = more increase) was 16.2% (active).
Take `CCOc1cc(N2CCOCC2)c(OCC)cc1NC(=O)Cn1nc(C)c([N+](=O)[O-])c1C`: the signal change vs control minus 3*SD hit threshold (margin above threshold, higher = more increase) is -22.7%.
In the case of `Cn1c(=O)c(-c2cc(=O)[nH][nH]2)c(O)c2ccccc21` it was -23.6%.
The figure for `O=C(NC(=S)Nc1ccccc1Cl)c1csnn1` is 39.6% (active); for `COc1ccc(NC(=O)C(=O)NNC(=O)COc2ccc(OC)cc2)cc1` it is -38%.
On to `CCC1=NN(C(=O)c2ccc(Cl)cc2)C(O)(c2ccc(C)cc2)C1` (stereo unspecified), for which the signal change vs control minus 3*SD hit threshold (margin above threshold, higher = more increase) is -25.9%.
In the case of `COc1ccc(-n2nc(C(=O)NCC(=O)NCc3ccc(F)cc3)c3ccccc3c2=O)cc1OC` it was -26.4%; in that of `CC(=O)Cn1c(=O)c2c(nc3n2CCCN3Cc2ccccc2)n(C)c1=O`, -25.8%.
In the case of `CCOC(=O)C1CCCN(C(=O)CN2C(=O)c3ccccc3C2=O)C1` (stereo unspecified) it was -35.1%.
On to `Cc1nc(-c2ccccc2)cn(O)c1=O`, for which the signal change vs control minus 3*SD hit threshold (margin above threshold, higher = more increase) is -14.6%.
In the case of `COc1cc(S(=O)(=O)NCC2COCCO2)ccc1-n1cnnn1` (stereo unspecified) it was -28.3%.
The figure for `O=C(NC(=S)Nc1ccccc1Br)c1ccco1` is -14.3%; for `CCc1ccc(C(C)NC(=O)C2CCCC2)cc1` (stereo unspecified) it is -18.1%.
In the case of `O=C(O)c1cc(N/N=C/c2ccc(-c3ccccc3)cc2)ccc1Cl`, the signal change vs control minus 3*SD hit threshold (margin above threshold, higher = more increase) is -29.5%.
As to `CC(C)(C)NC(=O)C(=O)NNC(=O)c1cccc(Br)c1`, the signal change vs control minus 3*SD hit threshold (margin above threshold, higher = more increase) was -6.8%.
The figure for `COc1ccc(-c2nc(=S)c3ccc4ccccc4c3[nH]2)cc1` is 32.2% (active).
The figure for `C=CCN(c1ccc(Cl)cc1)S(=O)(=O)c1cccc(C(=O)O)c1` is -22.9%.
